A short description of assay [1]: NCI Yeast Anticancer Drug Screen. Data for the rad50 strain (AID 155).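 Further: 0% = growth of vehicle-only cultures of the same strain.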 The conditions noted are these: S. cerevisiae rad50 strain growth inhibition, active compounds read high. A digest of the protocol:
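Yeast carrying a defined DNA repair defect were exposed to test compounds, and growth was compared with vehicle-treated controls to give percent inhibition.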

The nature of assay [2]: NCI Yeast Anticancer Drug Screen. Data for the mec2-1 strain (AID 157). To be noted: S. cerevisiae mec2-1 strain, active compounds read high. A digest of the protocol:
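Strain: mec2-1 (DNA repair/cell cycle alteration). Compound exposure, then growth measured; inhibition expressed relative to vehicle.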

Assay [3] can be described thus: NCI Yeast Anticancer Drug Screen. Data for the sgs1 mgt1 strain (AID 161).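 Further: 0% = growth of cultures given vehicle only.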 The conditions noted are these: S. cerevisiae sgs1 mgt1 strain, active compounds read high. Summed up: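 Mutant yeast exposed to compound; growth scored against vehicle-only wells.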
The nature of assay [4]: NCI Yeast Anticancer Drug Screen. Data for the cln2 rad14 strain (AID 165).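 Further: 0% = growth equal to vehicle treated cultures.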 To be noted: S. cerevisiae cln2 rad14 strain, active compounds read high. Summed up: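 Compounds are applied to the cln2 rad14 yeast strain, and growth is then compared with that of vehicle-treated cultures to give inhibition.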
The nature of assay [5]: NCI Yeast Anticancer Drug Screen. Data for the bub3 strain (AID 167). To be noted: S. cerevisiae bub3 mutant strain, active compounds read high. A digest of the protocol: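 Compounds were applied to a genetically altered yeast strain carrying a cell-cycle control defect. Growth inhibition was scored against vehicle-treated controls.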
Assay [6] in a line: NCI Yeast Anticancer Drug Screen. Data for the mlh1 rad18 strain (AID 175). To be noted: S. cerevisiae mlh1 rad18 strain growth inhibition, active compounds read high. A digest of the protocol:
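Read-out is yeast growth inhibition, calculated against vehicle-only controls. The compound was applied to a strain engineered with DNA damage repair alterations.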

Where [7] appears, read: at 5.0 µM (retest, dose inferred, filed as 0.5).
Where [8] appears, read: at 50.0 µM (retest, dose inferred, filed as 5.0).

Our source for the growth inhibition values is PubChem BioAssay (NCI).

Structures are written as SMILES. This is part of a sample that, as a whole, favours compounds with a hit. Of some 79,000 tested, about 15% had one in any assay. A number with no mark means an inactive call. Active and inactive are the calls of the source. No stated cut-off is given here; in the data, active means growth inhibition above about 70%; inactive means the rest.

Regarding `C=CS(=O)(=O)c1ccc2ccccc2c1`, the growth inhibition in assay [1] (setting [7]) is -100%; in assay [1] (setting [8]) it was 97% (active); in assay [1] (at 50.0 µM), 99.5% (active); in assay [2] (setting [7]), -22%; in assay [2] (setting [8]), 98% (active); in assay [2] (at 50.0 µM) it was 99.4% (active). Also, the growth inhibition in assay [3] (setting [7]) is -20%; in assay [3] (setting [8]), 98% (active); in assay [3] (at 50.0 µM), 99.2% (active); in assay [4] (setting [7]), -34%; in assay [4] (setting [8]) it was 97% (active); in assay [4] (at 50.0 µM) it was 98.7% (active). Further, the growth inhibition was -35% in assay [5] (setting [7]); 97% (active) in assay [5] (setting [8]); 98.8% (active) in assay [5] (at 50.0 µM); -93% in assay [6] (setting [7]); 97% (active) in assay [6] (setting [8]); 99% (active) in assay [6] (at 50.0 µM).
Regarding `O=C(N/N=C/c1ccccc1O)C1Cc2ccccc2C1C(Cl)Cl` (stereo not given), the growth inhibition is 51% in assay [1] (setting [7]); 97% (active) in assay [1] (setting [8]); 88% (active) in assay [1] (at 50.0 µM); 36% in assay [2] (setting [7]); 98% (active) in assay [2] (setting [8]); 91.3% (active) in assay [2] (at 50.0 µM). Besides, the growth inhibition was 47% in assay [3] (setting [7]); 99% (active) in assay [3] (setting [8]); 93% (active) in assay [3] (at 50.0 µM); 31% in assay [4] (setting [7]); 95% (active) in assay [4] (setting [8]); 89.5% (active) in assay [4] (at 50.0 µM). For the same compound, the growth inhibition is 45% in assay [5] (setting [7]); 82% (active) in assay [5] (setting [8]); 90.7% (active) in assay [5] (at 50.0 µM); 59% in assay [6] (setting [7]); 98% (active) in assay [6] (setting [8]); 90.8% (active) in assay [6] (at 50.0 µM).
Take `CCC1C(c2ccccc2O)c2cc3c(cc2OC1N1CCOCC1)OCO3` (stereo not given): the growth inhibition is -18% in assay [1] (setting [7]); 98% (active) in assay [1] (setting [8]); 85.9% (active) in assay [1] (at 50.0 µM); -32% in assay [2] (setting [7]); 99% (active) in assay [2] (setting [8]); 88.3% (active) in assay [2] (at 50.0 µM). In addition, the growth inhibition in assay [3] (setting [7]) was -42%; in assay [3] (setting [8]), 98% (active); in assay [3] (at 50.0 µM), 88.2% (active); in assay [4] (setting [7]), 9%; in assay [4] (setting [8]), 99% (active); in assay [4] (at 50.0 µM), 88.9% (active). For the same compound, the growth inhibition in assay [5] (setting [7]) was -50%; in assay [5] (setting [8]), 99% (active); in assay [5] (at 50.0 µM), 88.8% (active); in assay [6] (setting [7]), -13%; in assay [6] (setting [8]) it was 98% (active); in assay [6] (at 50.0 µM), 91.2% (active).
On to `CCOC(C)(OCC)C(N)c1ccccc1` (stereo not given), for which the growth inhibition is -15% in assay [1] (setting [7]); -12% in assay [1] (setting [8]); 14.3% in assay [1] (at 50.0 µM); 10% in assay [2] (setting [7]); -17% in assay [2] (setting [8]); 19.4% in assay [2] (at 50.0 µM). For the same compound, the growth inhibition in assay [3] (setting [7]) was 6%; in assay [3] (setting [8]) it was 9%; in assay [3] (at 50.0 µM) it was -0.2%; in assay [4] (setting [7]), -1%; in assay [4] (setting [8]), 5%; in assay [4] (at 50.0 µM), -5.65%. Further, the growth inhibition in assay [5] (setting [7]) was 6%; in assay [5] (setting [8]), 9%; in assay [5] (at 50.0 µM) it was -6.9%; in assay [6] (setting [7]), 2%; in assay [6] (setting [8]), 9%; in assay [6] (at 50.0 µM) it was 1.05%.
Regarding `O=C1c2ccccc2C2(O)c3cc4ccccc4cc3OC12O` (stereo not given), the growth inhibition in assay [1] (setting [7]) is -7%; in assay [1] (setting [8]) it was 41%; in assay [1] (at 50.0 µM) it was 52.2%; in assay [2] (setting [7]), -15%; in assay [2] (setting [8]), 19%; in assay [2] (at 50.0 µM), 52.2%. Moreover, the growth inhibition in assay [3] (setting [7]) is -16%; in assay [3] (setting [8]), 6%; in assay [3] (at 50.0 µM) it was 43%; in assay [4] (setting [7]) it was -10%; in assay [4] (setting [8]), 44%; in assay [4] (at 50.0 µM), 37%. Moreover, the growth inhibition in assay [5] (setting [7]) is -6%; in assay [5] (setting [8]), 59%; in assay [5] (at 50.0 µM), 44%; in assay [6] (setting [7]) it was -24%; in assay [6] (setting [8]) it was 55%; in assay [6] (at 50.0 µM), 72.7% (active).
Turning to `Oc1ccc(C(c2ccccc2)(c2ccccc2)c2ccccc2)cc1O`, the growth inhibition was -8% in assay [1] (setting [7]); 99% (active) in assay [1] (setting [8]); 98.2% (active) in assay [1] (at 50.0 µM); -2% in assay [2] (setting [7]); 100% (active) in assay [2] (setting [8]); 98.7% (active) in assay [2] (at 50.0 µM). Further, the growth inhibition in assay [3] (setting [7]) was -4%; in assay [3] (setting [8]), 99% (active); in assay [3] (at 50.0 µM), 98.3% (active); in assay [4] (setting [7]), 0%; in assay [4] (setting [8]), 97% (active); in assay [4] (at 50.0 µM) it was 97.4% (active). The growth inhibition in assay [5] (setting [7]) was -4%; in assay [5] (setting [8]), 99% (active); in assay [5] (at 50.0 µM), 98% (active); in assay [6] (setting [7]) it was 0%; in assay [6] (setting [8]) it was 99% (active); in assay [6] (at 50.0 µM), 98% (active).
With `CCCCCCCCCCCCNC(=O)NCC(OCC)OCC`, the growth inhibition in assay [1] (setting [7]) was -3%; in assay [1] (setting [8]), 96% (active); in assay [1] (at 50.0 µM), 89.3% (active); in assay [2] (setting [7]) it was 2%; in assay [2] (setting [8]), 97% (active); in assay [2] (at 50.0 µM), 91.5% (active). In addition, the growth inhibition in assay [3] (setting [7]) was 13%; in assay [3] (setting [8]) it was 95% (active); in assay [3] (at 50.0 µM) it was 92.3% (active); in assay [4] (setting [7]) it was 28%; in assay [4] (setting [8]), 95% (active); in assay [4] (at 50.0 µM) it was 83.3% (active). For the same compound, the growth inhibition in assay [5] (setting [7]) was 12%; in assay [5] (setting [8]), 97% (active); in assay [5] (at 50.0 µM), 91.8% (active); in assay [6] (setting [7]), -19%; in assay [6] (setting [8]), 96% (active); in assay [6] (at 50.0 µM), 90.3% (active).
In the case of `O=C(CCCCCCCCCCc1ccccc1)c1c(O)cccc1O`, the growth inhibition in assay [1] (setting [7]) is 37%; in assay [1] (setting [8]), 96% (active); in assay [1] (at 50.0 µM), 82.7% (active); in assay [2] (setting [7]) it was 29%; in assay [2] (setting [8]) it was 97% (active); in assay [2] (at 50.0 µM) it was 89% (active). In addition, the growth inhibition is 45% in assay [3] (setting [7]); 97% (active) in assay [3] (setting [8]); 87.2% (active) in assay [3] (at 50.0 µM); 24% in assay [4] (setting [7]); 95% (active) in assay [4] (setting [8]); 83.3% (active) in assay [4] (at 50.0 µM). In addition, the growth inhibition in assay [5] (setting [7]) is 41%; in assay [5] (setting [8]), 97% (active); in assay [5] (at 50.0 µM) it was 85.4% (active); in assay [6] (setting [7]) it was 39%; in assay [6] (setting [8]) it was 95% (active); in assay [6] (at 50.0 µM), 79.3% (active).
In the case of `Nc1cc(Br)cc2c1[nH]c1ccc(Br)cc12`, the growth inhibition in assay [1] (setting [7]) is 46%; in assay [1] (setting [8]), 98% (active); in assay [1] (at 50.0 µM), 98.6% (active); in assay [2] (setting [7]) it was 16%; in assay [2] (setting [8]), 98% (active); in assay [2] (at 50.0 µM), 99% (active). For the same compound, the growth inhibition is 59% in assay [3] (setting [7]); 99% (active) in assay [3] (setting [8]); 98.1% (active) in assay [3] (at 50.0 µM); 3% in assay [4] (setting [7]); 97% (active) in assay [4] (setting [8]); 97.8% (active) in assay [4] (at 50.0 µM). In addition, the growth inhibition in assay [5] (setting [7]) was 18%; in assay [5] (setting [8]) it was 98% (active); in assay [5] (at 50.0 µM) it was 98.5% (active); in assay [6] (setting [7]), 58%; in assay [6] (setting [8]), 98% (active); in assay [6] (at 50.0 µM) it was 98.9% (active).
For `COc1ccc(Cc2cncc3c(O)c(OC)ccc23)cc1O`, the growth inhibition in assay [1] (setting [7]) was -1%; in assay [1] (setting [8]), 44%; in assay [1] (at 50.0 µM) it was 80.2% (active); in assay [2] (setting [7]), 0%; in assay [2] (setting [8]), 50%; in assay [2] (at 50.0 µM), 69.2%. The growth inhibition is -13% in assay [3] (setting [7]); 50% in assay [3] (setting [8]); 39.2% in assay [3] (at 50.0 µM); 2% in assay [4] (setting [7]); 14% in assay [4] (setting [8]); 59.9% in assay [4] (at 50.0 µM). Further, the growth inhibition is -1% in assay [5] (setting [7]); 21% in assay [5] (setting [8]); 86.4% (active) in assay [5] (at 50.0 µM); 6% in assay [6] (setting [7]); 49% in assay [6] (setting [8]); 89.5% (active) in assay [6] (at 50.0 µM).
